# Assay results taken from PubChem BioAssay AID488890 (Southern Research Specialized Biocontainment Screening …, 2010).
# Out of some 320,000 compounds screened, about 1,300 (0.41%) were called active. Inconclusive results (about 3%) are left out. How the calls were made is not given here. A selection follows. Potency and affinity values are given separately.
# Assay: growth inhibition of non-replicating M. tuberculosis (AID 488890);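 further: plate controls were DMSO cells for no effect and high antibiotic wells for full effect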
# Conditions: Mycobacterium tuberculosis non-replicating, at 25 µM, stronger effect = higher value
row,SMILES,inhibition
1,COc1ccc(CC(=O)Nc2ccc(N3CCCCC3)cc2)cc1,10.3%
2,O=C(O)Cc1ccc(NC(=O)Nc2ccc3c(c2)OCO3)cc1,-6.44%
3,CC1=NN(Cc2cc(C(C)(C)C)c(O)c(C(C)(C)C)c2)C(=O)C1,-2.66%
4,OCCN1CCN(Cc2ccc3ccccc3c2)CC1,0.76%
5,OC1CCN(Cc2cccc(Oc3ccccc3)c2)CC1,-6.53%
6,OC1CCN(Cc2ccc3ccccc3c2)CC1,12.5%
7,CC(C)(C)c1cc(C(=S)N2CCN(CCO)CC2)cc(C(C)(C)C)c1O,19.5%
8,CC(C)(C)c1cc(CN2CCCCC2)cc(C(C)(C)C)c1O,16.6%
9,COCCCn1c(C)nnc1SCC(=O)NNC(=O)COc1ccc(Cl)cc1,0.75%
10,CSc1ccccc1C(=O)NCCSC(C)(C)C,-2.18%
11,COc1ccccc1NC(=O)COc1ccc(/C=N/NC(=O)CSCc2cc(C)cc(C)c2)cc1,8.98%
12,CN(C)c1ccc(C(=O)Nc2ccc(O)c3c(=O)cc(-c4ccccc4Cl)oc23)cc1,7.25%
13,O=C(Cn1cncn1)c1ccc(Cl)cc1,-4.45%
14,CC1=NN(C(=O)COc2ccccc2)C(O)(c2cccnc2)C1 (centres undefined),-18.8%
15,CCOC(=O)N1N=C(C)CC1(O)c1ccc(Cl)cc1 (centres undefined),-5.02%
16,CC1=NN(C(=O)Cc2ccccc2)C(O)(c2ccccc2)C1 (centres undefined),7.51%
17,CCC1=NN(C(=O)COc2ccccc2C)C(O)(c2ccncc2)C1 (centres undefined),-19%
18,COc1ccc(C(=O)Nc2ccc3nc(N4CCN(C)CC4)cc(C)c3c2)c(OC)c1,76%
19,CCc1nonc1NC(=O)c1oc2ccc(F)cc2c1C,-7.95%
20,CN1CCN(S(=O)(=O)c2ccc(NS(=O)(=O)c3ccccc3)cc2)CC1,2.91%
21,CC1CC(C)CN(C(=O)c2ccc(S(=O)(=O)N3CCCC3)cc2)C1 (centres undefined),62.4%
22,Cc1cc(C(F)(F)F)nc(SCC(=O)c2cccc([N+](=O)[O-])c2)n1,14.9%
23,O=C(COC(=O)c1ccc(Cl)c(S(=O)(=O)N2CCOCC2)c1)NCc1ccco1,-2.49%

row,SMILES,inhibition
1,O=C(Cc1ccc(-c2ccccc2)cc1)OCC(=O)N1CCCC1=O,16.6%
2,CSc1ccc(-c2sc(Nc3ccccc3)n[n+]2-c2ccc(F)cc2)cc1,20.5%
3,CN(C)c1ccc(-c2sc(Nc3ccccc3)n[n+]2-c2ccc(F)cc2)cc1,60.9%
4,Cc1cc(C(=O)NCCC2=CCCCC2)c(C)o1,15.7%
5,O=C(NCc1ccccn1)C1CCC(CNS(=O)(=O)c2cccc3nsnc23)CC1 (centres undefined),0.68%
6,O=C(Nc1ccccc1O)c1ccc(NS(=O)(=O)c2cccc3cccnc23)cc1,27.4%
7,Cc1ccc(/C=C(\NC(=O)c2ccccc2)C(=O)NC(Cc2ccccc2)C(=O)O)cc1 (centres undefined),-0.85%
8,CC(=O)Nc1ccccc1/C=C/c1ccc2c(C)ccc(O)c2n1,77.9%
9,Cc1ccc(O)c(CO)n1,1.36%
10,CN1CCCN(C(=O)c2ccc(Cl)cc2)CC1,-25.6%
11,Cc1sc2nc(CSc3ccc([N+](=O)[O-])c(C(F)(F)F)c3)[nH]c(=O)c2c1C,-14.8%
12,CCCC1(CCC)NC(=O)N(CC(=O)N2CCN(C(=O)c3ccco3)CC2)C1=O,0.73%
13,Cn1nc(-c2ccc(OCC(N)=O)cc2)c2ccccc2c1=O,27.5%
14,CNC(=O)COc1ccc(-c2nn(C)c(=O)c3ccccc23)cc1,-6.01%
15,CCN1CCN(c2nc(N)c([N+](=O)[O-])c(Nc3cccc(C)c3)n2)CC1,71.8%
16,CCOC(=O)CNC(=O)N1CCc2ccc(NC(=O)c3ccccc3OC)cc2C1,44.4%
17,CCN(C(=O)COC(=O)c1cccc(S(=O)(=O)N2CCOCC2)c1)C1CCS(=O)(=O)C1 (centres undefined),-11%
18,O=c1cc(C(F)(F)F)[nH]c2ccccc12,-4.11%
19,Cc1cccc2c(=O)cc(C(F)(F)F)[nH]c12,52.3%
20,O=C(O)CCCNS(=O)(=O)c1ccc(NCc2ccccc2)c(C(=O)O)c1,-9.34%
21,CCC1(O)CC(C(=O)OC)=NN1C(=O)c1ccccc1 (centres undefined),50.2%
22,CC1=NN(C(=O)c2ccccc2Br)C(O)(c2cccnc2)C1 (centres undefined),1.25%
23,CC1=NN(C(=O)CCc2ccccc2)C(O)(c2ccncc2)C1 (centres undefined),-17.3%

row,SMILES,inhibition
1,CC1=NN(C(=O)c2ccccc2Cl)C(O)(c2cccnc2)C1 (centres undefined),-11.1%
2,Nc1ccc(C(=O)N2N=C(c3ccccc3)CC2(O)C(F)(F)F)cc1 (centres undefined),18.4%
3,COC(=O)C1=NN(C(=O)c2ccc(C)cc2)C(O)(c2ccc(Cl)cc2)C1 (centres undefined),68.2%
4,O=C(c1ccccc1)N1N=C(c2ccccc2)CC1(O)C(F)(F)F (centres undefined),66.9%
5,CCOC(=O)N1N=C(c2ccccc2)CC1(O)C(F)(F)F (centres undefined),-6.72%
6,CC(=O)Nc1sc(C)c(C)c1C(=O)OCC(=O)Nc1ccccc1,6.17%
7,CSc1ncccc1C(=O)OCc1ccc([N+](=O)[O-])cc1,39.8%
8,COc1ccc(C(=O)N/N=C2\CCc3ccccc32)cc1OC,-1.04%
9,Cc1cccc(NC(=O)C[n+]2ccccc2)c1,16.1%
10,Cc1c(NC(=O)COC(=O)c2cc(-c3ccc(-c4ccccc4)cc3)nc3ccccc23)c(=O)n(-c2ccccc2)n1C,-36%
11,NC(=O)c1nsc(C(=O)N(c2cccc(F)c2)C(C(=O)NCC2CCCO2)c2c[nH]c3ccccc23)c1N (centres undefined),29.5%
12,CC1=NN(C(=O)c2ccco2)C(O)(c2ccccc2)C1 (centres undefined),70.5%
13,O=C(c1ccccc1)N1N=C(c2ccc(F)cc2)CC1(O)C(F)(F)F (centres undefined),67.9%
14,O=C(c1ccco1)N1N=C(c2ccc(Cl)cc2)CC1(O)C(F)(F)F (centres undefined),58%
15,CC1=NN(C(=O)Cc2ccccc2)C(O)(c2cccnc2)C1 (centres undefined),-2.18%
16,C=CCn1c(SCC(=O)Nc2ccccc2OC)nc2c([nH]c3ccccc32)c1=O,-4.69%
17,COc1ccccc1-c1nnc(SCc2nc3ccccc3[nH]2)n1C,25.9%
18,O=C(Nc1cccc(F)c1)Nc1ccc2c(c1)C(=O)OC2,-9.41%
19,Cc1cccc(C)c1OCC(=O)NCC1COc2ccccc2O1 (centres undefined),-21%
20,CCN1CCN(c2ccc(NC(=O)c3ccco3)cc2Cl)CC1,-16.6%
21,CCOC(=O)Cc1c(C)nc2c(C#N)c[nH]n2c1=O,-14.1%
22,CCOC(=O)Cc1cc(=O)n2[nH]cc(-c3ccc(Cl)cc3)c2n1,81.6%
23,CCOC(=O)Cc1c(C)nc2c(-c3ccccc3)c(C)[nH]n2c1=O,23.1%

row,SMILES,inhibition
1,CCOC(=O)Cc1c(C)nc2c(-c3cccc(Br)c3)cnn2c1C,-10.5%
2,CC1=CC(C)(C)Nc2ccc(OS(=O)(=O)c3ccc(C)cc3)cc21,-0.67%
3,CN(C)S(=O)(=O)n1ccnc1,-7.18%
4,Oc1ccc(-c2nc3ncccn3c2Nc2ccc3c(c2)OCO3)cc1,0.55%
5,c1cnc2nc(-c3ccc4c(c3)OCO4)cn2c1,14.6%
6,COCCn1c(SCC(=O)NC(=O)NC2CCCC2)nc2ccccc2c1=O,-3.24%
7,CN(C)CCCNC(=O)CC1C[C@H](C(=O)N2CCOCC2)[C@@]2(CCC3CCCC3)c3[nH]c4ccccc4c3CCN2C1=O (some centres undefined),48.7%
8,CC(C)(C)NCc1ccccc1OCc1cccs1,6.2%
9,C=CCOc1ccc(Br)cc1CNC(C)(C)C,54.2%
10,CC(C)COc1ccc(Br)cc1CNC(C)(C)C,72%
11,Cn1nnc(NCc2cc(Br)ccc2OCc2cccs2)n1,24.3%
12,CC1CCCCN1CCn1c(=S)[nH]c2cc3c(cc2c1=O)OCO3 (centres undefined),9.55%
13,Cc1c(/C=C2\NC(=O)NC2=O)c2ccccc2n1C,16.4%
14,O=c1cc(O)n(Cc2ccc(F)cc2)c(=O)[nH]1,-1.55%
15,CCOCCCNC(=O)C1CCC(CNS(=O)(=O)c2cccc3nsnc23)CC1 (centres undefined),-10.5%
16,COc1ccc(C(=O)c2cc3cccc(OC)c3o2)cc1,70.7%
17,COc1cccc2cc(C(=O)c3ccccc3)oc12,77.7%
18,O=C(COc1ccccc1Cl)N1CCN(C(=O)c2ccco2)CC1,6.78%
19,CCOCCOC(=O)c1[nH]c2c(c1C)C(=O)CC(c1cccs1)C2 (centres undefined),5.49%
20,Cc1[nH]c2ccc(Br)cc2c(=O)c1CN1CCCCC1,6.69%
21,CO/N=C/CC(=O)Nc1ccc(F)cc1F,-1.66%
22,O=C(O)CC(Cc1ccc(Cl)cc1)C(=O)Nc1ccc([N+](=O)[O-])cc1 (centres undefined),7.55%
23,O=C(CCNC(=O)c1ccc([N+](=O)[O-])cc1)Nc1ccc(F)cc1F,69.1%

row,SMILES,inhibition
1,O=C(C/C=N\OCc1ccc(Cl)cc1Cl)Nc1ccccc1,55.5%
2,O=C(Cc1ccc([N+](=O)[O-])cc1)Nc1ccc(Cl)cc1,12.6%
3,COC(=O)C(/C=N/OCc1ccc([N+](=O)[O-])cc1)NC(=O)c1ccccc1 (centres undefined),1.7%
4,O=C(NCCCCc1ccccc1)C1CC(c2cccc(F)c2)=NO1 (centres undefined),9.38%
5,Nn1c(-c2ccccc2)nc2ccccc2c1=O,-12.5%
6,O=C(O)c1cnc(-c2ccccc2)nc1Sc1cccc(Cl)c1,53.3%
7,CCC(CC)NC(=O)COC(=O)c1cc(SC)ccc1Cl,28.5%
8,CCOc1ccccc1N1CCN(CC(O)COC2CCCc3ccccc32)CC1 (centres undefined),59.7%
9,CN(C)C(=O)CSc1nnc([C@H](Cc2c[nH]c3ccccc23)NC(=O)OC(C)(C)C)o1,-0.86%
10,CC(CCc1ccc(O)cc1)NC1c2ccccc2-c2ccccc21 (centres undefined),43.3%
11,CC(C)=N/N=C1\NC(=O)C(C)S1 (centres undefined),54%
12,O=C(CNC(=O)N1CC(=O)Nc2ccccc21)Nc1ccccc1F,-10.2%
13,N=C1S/C(=C\c2ccco2)C(=O)N1c1ccc2c(c1)OCO2,0.43%
14,COc1ccc(/C=C2\SC(=N)N(c3nccs3)C2=O)cc1OC,-5.11%
15,CN(C1CCCCC1)S(=O)(=O)c1cccc(C(=O)Nc2ccccn2)c1,25.5%
16,CCOP(=O)(Cc1cc(C(=O)CC)c(C)o1)OCC,-21.9%
17,CC(C)(C)c1csc(Sc2ncccc2[N+](=O)[O-])n1,19.4%
18,O=c1ccnc(Sc2ncccc2[N+](=O)[O-])[nH]1,37.6%
19,Cc1ccc(Sc2ncccc2[N+](=O)[O-])cc1,23.3%
20,O=[N+]([O-])c1cccnc1Sc1ccc(F)cc1,18.3%
21,CCn1c(=O)n(-c2ccc(Cl)cc2)c(=O)c2c3c(sc21)COC(C)(C)C3,5.56%
22,O=C(COC(=O)Cc1ccsc1)Nc1ccc(Cl)cc1F,70.1%
